PubChem BioAssay (Tox21)
Values without a mark were called inactive. Records with an inconclusive call do not appear. Entries that show only a call come without a potency. Calls of active or inactive are those of the source. Unless noted, calls come from the whole dose curve.

Key:
[1] = Nuclear factor erythroid 2-related factor 2/antioxidant responsive element (Nrf2/ARE) small molecule agonists: qHTS cell viability counter screen in human keratinocytes (AID 1919968; active = well fitted curve in the direction sought with a large enough effect in the repeat runs; an effect the other way counts as inactive or inconclusive; note: nearly all actives have a fitted effect of over 55% in size)
Method in brief: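 KeratinoSens cells (HaCaT keratinocytes stably carrying an ARE-luciferase reporter) were seeded at 1,500 cells/well and rested 5 h at 37 C/5% CO2. They were then exposed to compounds in DMSO for 23 h. Viability was read by CellTiter-Fluor fluorescence after 1 h.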

[2] = Nuclear factor erythroid 2-related factor 2/antioxidant responsive element (Nrf2/ARE) small molecule agonists: luciferase reporter gene qHTS assay in human keratinocytes (AID 1919969); note: nearly all actives have a fitted effect of over 35% in size; note: potency is the fitted concentration of half-maximal effect
[3] = biological target: Gonadotropin-releasing hormone receptor (Homo sapiens) (UniProt P30968); assay: Human gonadotropin-releasing hormone receptor (GnRHR) small molecule agonists, calcium flux assay in GnRHR-HEK293 cells (AID 1920063); note: nearly all actives have a fitted effect of over 35% in size
Method in brief: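 HEK293 cells stably expressing human GnRHR were plated 18 h at 37 °C, loaded with calcium dye 1 h at 37 °C, then given compound in agonist mode; fluorescence (Ex/Em 480/540) read kinetically for 3 min at 1 s intervals.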

[4] = biological target: KiSS-1 receptor (Homo sapiens) (UniProt Q969F8); assay: Human kisspeptin (KISS1R) small molecule agonists, calcium flux assay in KISS1R-HEK293 cells (AID 1920064; active = well fitted curve in the direction sought with a large enough effect in the repeat runs; an effect the other way counts as inactive or inconclusive)
Method in brief: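 HEK293 cells stably expressing human KISS1R were plated 18 h at 37 °C, loaded with calcium dye for 1 h at 37 °C, then given compound by pin tool. Fluorescence (Ex/Em 480/540) was read kinetically for 3 min.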

[5] = G protein-coupled receptor (GPCR) small molecule agonists, calcium flux assay: HEK293 wild type cell line counter screen (AID 1920065)
Method in brief: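 Cells were plated and cultured 18 h at 37 C/5% CO2, then loaded with calcium dye for 1 h at 37 C. Compounds in DMSO were pin-transferred in agonist mode, and fluorescence (Ex/Em 480/540) was read kinetically for 3 min at 1 s intervals.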

[6] = p53 small molecule agonists, cell-based qHTS assay with human liver microsomes (AID 1963577)
Method in brief: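 p53RE-bla reporter cells were pre-incubated 5 h at 37 C, then treated with compounds plus human liver microsomes (0.5 mg/mL final) and NADPH (0.5 mg/mL final) for 16 h at 37 C. Beta-lactamase activity was read by LiveBLAzer fluorescence after 2 h at room temperature.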

[7] = p53 small molecule agonists, cell-based qHTS assay with rat liver microsomes (AID 1963578)
Method in brief: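 p53RE-bla cells were exposed to compounds together with rat liver microsomes (0.5 mg/mL final) and NADPH (0.5 mg/mL final) for 16 h at 37 C, then read by LiveBLAzer beta-lactamase fluorescence after 2 h at room temperature.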

[8] = p53 small molecule agonists, cell-based qHTS assay with human liver microsomes: qHTS cell viability counter screen (AID 1963579); note: nearly all actives have a fitted effect of over 45% in size
Method in brief: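 p53RE-bla cells (4,000/well) were pre-incubated 5 h at 37 C, then given compounds in DMSO plus human liver microsomes (0.5 mg/mL final) and NADPH (0.5 mg/mL final) for 16 h at 37 C. Viability was read by CellTiter-Glo luminescence.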

[9] = p53 small molecule agonists, cell-based qHTS assay with rat liver microsomes: qHTS cell viability counter screen (AID 1963580); note: nearly all actives have a fitted effect of over 45% in size
Method in brief: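 Intracellular ATP, by CellTiter-Glo luminescence, defines viability. HCT-116 p53RE-bla cells, 4,000 per well, were compound-treated in the presence of rat liver microsomes and NADPH for 16 h at 37 C.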

[10] = p53 small molecule agonists, cell-based qHTS assay: qHTS cell viability counter screen (AID 1963581); note: nearly all actives have a fitted effect of over 45% in size
Method in brief: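 p53RE-bla HCT-116 cells were exposed to compounds for 16 h at 37 C; after the beta-lactamase FRET read in the same wells, CellTiter-Glo was added and luminescence (intracellular ATP) read after 30 min at room temperature.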

[11] = p53 small molecule agonists, cell-based qHTS assay (AID 1963582; active = well fitted activation curve with a large enough effect in the signal ratio in the repeat runs, not every such curve was filed as active; the % refers to the signal ratio)
Method in brief: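 p53RE-bla beta-lactamase reporter cells rested 5 h at 37 C/5% CO2, then received compounds in DMSO by pin transfer and were incubated 16 h at 37 C. LiveBLAzer B/G FRET substrate was loaded for 2 h at room temperature before fluorescence reading.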

[12] = biological target: 5-hydroxytryptamine receptor 2A (Homo sapiens) (UniProt P28223); assay: 5-hydroxytryptamine receptor 2A (HTR2A) small molecule antagonists, cell-based qHTS assay (AID 1963586); note: nearly all actives have a fitted effect of over 45% in size
Method in brief: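 Antagonist-mode intracellular calcium assay: DOI (4 nM) added after 5 min compound pre-incubation at room temperature to dye-loaded HTR2A-CHO cells. Fluorescence followed for 3 min, sampled every second.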

[13] = biological target: 5-hydroxytryptamine receptor 2A (Homo sapiens) (UniProt P28223); assay: 5-hydroxytryptamine receptor 2A (HTR2A) small molecule agonists, cell-based qHTS assay (AID 1963587); note: nearly all actives have a fitted effect of over 30% in size
Method in brief: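 Kinetic calcium-flux fluorescence (2 min, 1 sec intervals) after compound addition in agonist mode. HTR2A-CHO cells were cultured 18 h, then dye-loaded 1 h at 37 C.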

[14] = biological target: Muscarinic acetylcholine receptor M1 (Homo sapiens) (UniProt P11229); assay: Cholinergic receptor muscarinic 1 (CHRM1) small molecule antagonists, cell-based qHTS assay (AID 1963588); note: nearly all actives have a fitted effect of over 40% in size
Method in brief: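 CHRM1-CHO calcium-flux assay, antagonist mode. Cells were seeded 18 h, dye-loaded 1 h at 37 C and given compound for 5 min at RT, then acetylcholine was added at 50nM. FDSS fluorescence was read 3 min; 15 concentrations, three runs.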

[15] = biological target: Muscarinic acetylcholine receptor M1 (Homo sapiens) (UniProt P11229); assay: Cholinergic receptor muscarinic 1 (CHRM1) small molecule agonists, cell-based qHTS assay (AID 1963589); note: nearly all actives have a fitted effect of over 35% in size
Method in brief: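 CHO cells stably expressing human CHRM1, seeded 18 h at 37 C/5% CO2, dye-loaded 1 h at 37 C, then given compound in agonist mode; intracellular calcium fluorescence read kinetically at 1 s intervals. Fifteen concentrations, three independent runs.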

[16] = cAMP Responsive Elements (CRE) small molecule antagonists, cell-based qHTS assay (AID 1963591; active = well fitted inhibition curve with a large enough effect in the signal ratio in the repeat runs, not every such curve was filed as active; the % refers to the signal ratio)
Method in brief: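 CRE-bla HEK293T cells were plated 18 h at 37 °C/5% CO2, pinned with compound in DMSO, then stimulated with NKH477 at 0.25 uM final for 3 h. LiveBLAzer B/G FRET substrate was added and plates incubated 2 h at room temperature.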

[17] = biological target: Beta-2 adrenergic receptor (Homo sapiens) (UniProt P07550); assay: Adrenergic beta2 receptor (ADRB2) small molecule antagonists, cell-based qHTS assay (AID 1963592); note: series mostly up to about 92 µM; nearly all actives have a fitted effect of over 50% in size
Method in brief: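 Cells (CHO, stable ADRB2 overexpression) incubated 18-20hr at 37C; compounds added from DMSO; agonist mix (1nM isoproterenol, 100uM IBMX, 25uM Ro-20-1724) added; 0.5hr RT; d2-cAMP and anti-cAMP-cryptate added; 1hr RT; 665/615 nm read.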

[18] = biological target: D(2) dopamine receptor (Homo sapiens) (UniProt P14416); assay: Dopamine D2 receptor (DRD2) small molecule agonists, cell-based qHTS assay (AID 1963594); note: nearly all actives have a fitted effect of over 35% in size
Method in brief: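 cAMP accumulation in DRD2-HEK293 cells measured by HTRF after 1 h detection; compounds added 10 min before NKH477 (200nM […]) forskolin-analogue stimulation, 30 min at room temperature, with Ro20-1724 present at 0.1 mM final.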

[19] = biological target: D(2) dopamine receptor (Homo sapiens) (UniProt P14416); assay: Dopamine D2 receptor (DRD2) small molecule antagonists, cell-based qHTS assay (AID 1963595; active = well fitted inhibition curve with a large enough effect in the signal ratio in the repeat runs, with a control signal flat; the % refers to the signal ratio)
Method in brief: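 In this cell-based antagonist screen, compounds act for 10 min at room temperature before a 30 min challenge with 12 nM quinpirole and 200 nM NKH477. cAMP is quantified by HTRF competition in DRD2-HEK293 cells containing 0.1 mM Ro20-1724.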

D(2) dopamine receptor (Homo sapiens), sequence (P14416 whole entry, looked up): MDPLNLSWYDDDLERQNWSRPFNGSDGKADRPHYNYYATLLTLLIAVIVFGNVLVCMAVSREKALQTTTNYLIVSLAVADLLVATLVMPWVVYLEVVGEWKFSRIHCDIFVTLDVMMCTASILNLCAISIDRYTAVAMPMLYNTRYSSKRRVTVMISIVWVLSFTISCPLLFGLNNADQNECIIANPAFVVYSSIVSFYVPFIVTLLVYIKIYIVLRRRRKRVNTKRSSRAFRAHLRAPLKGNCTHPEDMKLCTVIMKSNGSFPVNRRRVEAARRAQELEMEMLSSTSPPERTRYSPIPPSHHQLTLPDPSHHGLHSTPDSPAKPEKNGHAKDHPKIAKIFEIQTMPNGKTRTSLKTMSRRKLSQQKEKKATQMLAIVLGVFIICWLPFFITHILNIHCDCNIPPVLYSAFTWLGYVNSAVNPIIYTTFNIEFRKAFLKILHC
Muscarinic acetylcholine receptor M1 (Homo sapiens), sequence (P11229 whole entry, looked up): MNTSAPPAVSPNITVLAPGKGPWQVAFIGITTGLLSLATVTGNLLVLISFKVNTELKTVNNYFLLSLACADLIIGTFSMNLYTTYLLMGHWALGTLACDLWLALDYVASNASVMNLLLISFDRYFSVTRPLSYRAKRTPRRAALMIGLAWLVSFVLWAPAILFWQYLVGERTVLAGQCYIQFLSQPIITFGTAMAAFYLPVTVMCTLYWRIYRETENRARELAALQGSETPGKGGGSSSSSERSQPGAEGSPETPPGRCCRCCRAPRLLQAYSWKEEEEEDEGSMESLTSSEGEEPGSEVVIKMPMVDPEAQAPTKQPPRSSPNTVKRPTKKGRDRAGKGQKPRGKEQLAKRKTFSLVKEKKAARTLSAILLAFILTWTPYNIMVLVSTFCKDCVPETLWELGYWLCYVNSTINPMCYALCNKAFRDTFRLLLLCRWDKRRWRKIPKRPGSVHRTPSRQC
Beta-2 adrenergic receptor (Homo sapiens), sequence (P07550 whole entry, looked up): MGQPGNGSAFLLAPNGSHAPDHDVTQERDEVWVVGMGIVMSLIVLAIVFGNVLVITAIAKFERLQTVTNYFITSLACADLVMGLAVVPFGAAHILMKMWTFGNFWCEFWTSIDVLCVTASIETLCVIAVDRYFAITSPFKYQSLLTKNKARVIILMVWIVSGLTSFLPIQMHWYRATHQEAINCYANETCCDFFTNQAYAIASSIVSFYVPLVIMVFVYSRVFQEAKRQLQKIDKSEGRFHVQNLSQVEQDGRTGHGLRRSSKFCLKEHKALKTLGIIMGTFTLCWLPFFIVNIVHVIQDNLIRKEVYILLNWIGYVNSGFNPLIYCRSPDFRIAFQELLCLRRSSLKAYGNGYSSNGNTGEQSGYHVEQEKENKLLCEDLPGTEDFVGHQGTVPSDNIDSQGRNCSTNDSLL
KiSS-1 receptor (Homo sapiens), sequence (Q969F8 whole entry, looked up): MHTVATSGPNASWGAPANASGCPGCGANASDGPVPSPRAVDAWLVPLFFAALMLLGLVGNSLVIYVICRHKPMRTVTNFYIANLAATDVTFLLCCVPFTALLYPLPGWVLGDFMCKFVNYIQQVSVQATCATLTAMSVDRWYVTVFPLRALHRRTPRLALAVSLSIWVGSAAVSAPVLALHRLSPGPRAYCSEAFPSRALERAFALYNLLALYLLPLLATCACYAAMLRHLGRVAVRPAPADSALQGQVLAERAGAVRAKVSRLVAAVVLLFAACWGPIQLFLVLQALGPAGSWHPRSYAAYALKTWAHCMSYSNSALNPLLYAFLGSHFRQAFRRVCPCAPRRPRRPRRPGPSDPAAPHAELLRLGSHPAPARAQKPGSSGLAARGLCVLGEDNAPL
Gonadotropin-releasing hormone receptor (Homo sapiens), sequence (P30968 whole entry, looked up): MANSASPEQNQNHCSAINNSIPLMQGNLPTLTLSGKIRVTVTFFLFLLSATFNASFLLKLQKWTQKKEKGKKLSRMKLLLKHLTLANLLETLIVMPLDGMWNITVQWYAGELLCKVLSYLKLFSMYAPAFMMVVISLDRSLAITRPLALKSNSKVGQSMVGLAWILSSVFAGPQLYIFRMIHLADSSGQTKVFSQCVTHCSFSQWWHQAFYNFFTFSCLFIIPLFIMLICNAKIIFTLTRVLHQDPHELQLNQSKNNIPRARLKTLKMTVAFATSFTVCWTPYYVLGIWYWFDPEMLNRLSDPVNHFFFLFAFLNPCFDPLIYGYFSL
5-hydroxytryptamine receptor 2A (Homo sapiens), sequence (P28223 whole entry, looked up): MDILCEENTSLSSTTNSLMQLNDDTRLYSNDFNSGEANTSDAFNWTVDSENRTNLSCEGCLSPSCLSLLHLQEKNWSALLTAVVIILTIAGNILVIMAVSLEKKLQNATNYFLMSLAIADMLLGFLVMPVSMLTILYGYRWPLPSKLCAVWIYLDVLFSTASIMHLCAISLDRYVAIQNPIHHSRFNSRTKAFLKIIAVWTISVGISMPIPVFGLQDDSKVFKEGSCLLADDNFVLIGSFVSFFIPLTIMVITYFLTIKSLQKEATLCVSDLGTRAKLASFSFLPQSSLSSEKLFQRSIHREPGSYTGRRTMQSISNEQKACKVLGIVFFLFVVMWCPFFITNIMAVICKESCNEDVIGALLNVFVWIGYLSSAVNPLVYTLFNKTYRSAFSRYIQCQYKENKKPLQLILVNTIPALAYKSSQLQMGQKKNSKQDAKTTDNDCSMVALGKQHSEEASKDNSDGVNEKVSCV

SMILES | Potency [1] | Potency [2] | Potency [3] | outcome [4] | outcome [5] | Potency [6] | Potency [7] | Potency [8] | Potency [9] | Potency [10] | Potency [11] | Potency [12] | Potency [13] | Potency [14] | Potency [15] | Potency [16] | Potency [17] | Potency [18] | Potency [19]
CCCCN(CCCC)C(=O)N(CCCC)CCCC | inactive | 61.1 µM (active) | inactive | inactive | inactive | inactive | inactive | inactive | inactive | inactive | inactive | inactive | inactive | inactive | inactive | inactive | inactive | inactive | inactive
CC(CN(C)C)C(C)(O)Cc1ccc(Cl)cc1 (stereo unspecified) | inactive | inactive | inactive | inactive | inactive | inactive | inactive | inactive | inactive | inactive | inactive | inactive | inactive | inactive | inactive | inactive | inactive | inactive | inactive
COc1cc(OC)nc(NC(=O)NS(=O)(=O)Nc2ccccc2C(=O)N(C)C)n1 | inactive | inactive | inactive | inactive | inactive | inactive | inactive | inactive | inactive | inactive | inactive | inactive | inactive | inactive | inactive | inactive | – | inactive | inactive
COc1cc2[nH]c(=O)[nH]c(=O)c2cc1OC | inactive | inactive | inactive | inactive | inactive | inactive | inactive | inactive | inactive | inactive | inactive | inactive | inactive | inactive | inactive | inactive | inactive | – | inactive
FC1(F)C(F)(F)C(F)(F)C2(F)C(F)(C1(F)F)C(F)(F)C(F)(F)C1(F)C(F)(F)C(F)(F)C(F)(F)C(F)(F)C12F (stereo unspecified) | inactive | inactive | inactive | inactive | inactive | inactive | inactive | inactive | inactive | inactive | inactive | inactive | inactive | inactive | inactive | inactive | inactive | inactive | inactive
CC(C)(C)C(=O)/C=C/c1ccc(Cl)cc1 | inactive | 54.5 µM (active) | inactive | inactive | inactive | inactive | inactive | inactive | inactive | inactive | inactive | inactive | inactive | inactive | inactive | inactive | inactive | inactive | inactive
CNCc1ccccc1 | inactive | inactive | inactive | inactive | inactive | inactive | inactive | inactive | inactive | inactive | inactive | inactive | inactive | inactive | inactive | inactive | inactive | inactive | inactive
